From ChEMBL document CHEMBL3988442, “University of Dundee, Small-Polar-MMV Screening Library” (2021) come the findings set out here.

This test addresses AMP-activated protein kinase, AMPK (Homo sapiens) (UniProt P54646+O43741+P54619+Q9UGJ0+Q9Y478+Q13131+Q9UGI9). As to the kind of experiment: AMP-dependent Kinase enzyme assay. An in vitro enzyme assay that detects ADP turnover that is directly proportional to AMPK activity. This uses naive AMPK that is activated during the assay with MK-8722. In kind it is functional. Particulars: 30 µM. Also noted: scale not given: direction of the effect not stated beside the values.
`COc1cc(N(C)CCCn2nc(C)cc2C)ncn1`: the Percent Effect came to 13.8%. As for `CCCOc1ccccc1CCCNc1ncnc2oc(C)nc12`, the figure is 2.11%; as for `CN(C)CC(=O)NC1CC(C)(C)Cc2nc(C(C)(C)C)ncc21` (centres undefined), -0.385%; as for `COc1c(C)cnc(CN2CCCC(c3noc(C4CC4)n3)C2)c1C` (centres undefined), -0.157%. Regarding `O=C(CN1CC(c2ccccc2)CC1=O)N1CCN(c2nccs2)CC1` (centres undefined), the Percent Effect worked out at 15.4%. On to `CC(C(=O)NCc1ccc2c(c1)OCCO2)n1cncn1` (centres undefined), for which the Percent Effect was -8.38%. Turning to `CN(CCc1ccccc1)c1cnn(CC2COCCO2)c(=O)c1` (centres undefined), the Percent Effect is 8.71%. As for `O=C(O)c1cn(CC2CCCN(c3ccc4ccccc4n3)C2)nn1` (centres undefined), the figure is -0.883%. The value for `COCC(C)NC(=O)c1sccc1-n1cnnn1` (centres undefined) was 15.6%. The value for `CCNc1cc2c(nn1)CCN(C(=O)c1ccc(-n3cccn3)nc1)C2` was -5.94%; that for `CCCC1COCCN1Cc1ccc(C(=O)O)cc1` (centres undefined) was -3.74%; that for `O=C(c1coc(COc2ccccc2F)n1)N1CCCO1` was 6.72%. For the molecule `O=C1CCC2(CCCN(CCn3cc(Cl)cn3)C2)CN1C1CCCC1` (centres undefined), the Percent Effect came out at 14.4%. Consider `COc1cc(F)c(NCc2nc3ccccc3n2C)cc1OC`, for which the Percent Effect was -46.6%. As for `COCC(=O)N1CCCC1(C(=O)N(C)C)c1cnccn1` (centres undefined), the Percent Effect amounted to 6.8%.

As to `CC(C)NC(=O)c1nc(Cn2c(C(F)(F)F)nc3ccccc32)no1`, the Percent Effect stood at 6.13%.

Consider `CN(CCCc1cnn(C)c1)Cc1cc2n(n1)CCCN(C)C2`, for which the Percent Effect is -6.92%. As for `Cn1cc(CN(C(=O)c2ccc(O)c(Cl)c2)C2CC2)cn1`, the figure is 10.3%; as for `COc1ncccc1CNCc1cnc(N2CCOCC2)nc1`, -1.53%. The value for `Cc1cc(NC(=O)N2CCC[C@@H]2CO)nn1-c1cccc(Cl)c1` was -3.24%; that for `CN(CCCO)C(=O)c1ccc2c(c1)nc(N1CC[C@H](O)C1)n2C` was 6.47%. As to `COc1ccc(C2CN(c3cc(C)ncn3)CCN2C(C)=O)cc1` (centres undefined), the Percent Effect came out at 21.4%. On to `Cc1ccc(-c2nc(C(=O)N(C)CC(=O)N(C)C)cs2)c(C)c1`, for which the Percent Effect is -3.64%. The value for `Cc1ccc(-c2noc(Cn3nc(C(N)=O)ccc3=O)n2)cc1` was 5.62%. In the case of `CCC(c1ccc(F)cc1F)S(=O)(=O)CCO` (centres undefined), the Percent Effect is -2.09%. Regarding `CC(=O)N[C@H]1CCO[C@@H](c2cccc(NC(=O)c3ccc(=O)[nH]n3)c2)C1`, the Percent Effect was found to be 14.1%. `CC(OCC1CC1)C(=O)NCCC(=O)Nc1ccccn1` (centres undefined): the Percent Effect is 12.4%.

Regarding `O=C(c1cncc(NCC2COc3ccccc3C2)n1)N1CCCCC1` (centres undefined), the Percent Effect was found to be 16.5%. In the case of `CCS(=O)(=O)NCc1nc(C)cc(N2CCCCC2)n1`, the Percent Effect is 0.829%. As to `CCNC(=O)NCc1ccc(-n2ccc(C(F)(F)F)n2)cc1`, the Percent Effect is -2.79%.

Consider `CN(CC1CCCCO1)c1nc2c(cc1C(N)=O)CCC2` (centres undefined), for which the Percent Effect is -5.23%. The value for `COC1CCN(c2ccc(F)cc2CN(C)C(C)C(N)=O)CC1` (centres undefined) was 8.56%; that for `CCn1cnnc1CNS(=O)(=O)N1CCCC1c1ccco1` (centres undefined) was -5.92%; that for `O=C1CN([C@@H]2CC[C@@H](NS(=O)(=O)c3ccccc3F)[C@H]2O)CCN1` was -4.46%. The value for `CC(C)Cn1ncc(C(=O)NS(=O)(=O)c2ccccc2)c1C1CC1` was 4.86%; that for `O=C(CN1CC(c2ccccc2)CC1=O)N1CCC(c2ncc[nH]2)CC1` (centres undefined) was 2.5%; that for `O=C(c1cc(-c2ccccc2)nc2onc(C3CC3)c12)N1CC[C@H](O)C1` was 4.85%. The value for `COc1ccc(NC(=O)Cc2c(C)nn(C)c2C)cc1F` was 1.16%. For the molecule `COC(=O)N1CCCCC1C(=O)N1CCCN(c2ccnc(C)c2)CC1` (centres undefined), the Percent Effect was -3.17%.
